Results: the supplement of paper PMC4466140

B1: unnamed (peptide)
chain: YVRRRPRVRLEPLLS

What follows are binders tested against AgAbp1 (assay: SPOT peptide array binding signal intensity (averaged, normalized) (arbitrary units (background-subtracted, floor 0; scale differs between SH3 domains)); higher = stronger binding of the SH3 domain to the peptide).
Outline: (§1)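 E. coli BL21(DE3) was used to express GST-fused SH3 domains from four yeast species, which were then purified on glutathione Sepharose. These were incubated at 10 μg/ml in TBS-based blocking buffer overnight at 4°C on cellulose membranes carrying synthetic 15-mer peptides, in which cysteines were replaced by serines. Binding signal is the replicate average of normalized, background-subtracted spot intensity, in arbitrary units that differ between domains.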

Row | Binder | SPOT peptide array binding signal intensity
1 | B1 | 116

The binders below were run against AgBbc1 in the same assay as above.
Outline: as §1

Row | Binder | SPOT peptide array binding signal intensity
2 | B1 | 30.5

Each binder was assayed against AgBem1-D1 in the same assay as above.
Outline: as §1

Row | Binder | SPOT peptide array binding signal intensity
3 | B1 | 62.5

Each binder was assayed against AgBzz1-D1 in the same assay as above.
Outline: as §1

Row | Binder | SPOT peptide array binding signal intensity
4 | B1 | 152

These binders were tested against AgBzz1-D2 in the same assay as above.
Outline: as §1

Row | Binder | SPOT peptide array binding signal intensity
5 | B1 | 91.5

Each binder was assayed against AgCyk3 in the same assay as above.
Outline: as §1

Row | Binder | SPOT peptide array binding signal intensity
6 | B1 | 6.5

Each binder was assayed against AgFus1 in the same assay as above.
Outline: as §1

Row | Binder | SPOT peptide array binding signal intensity
7 | B1 | 928

The binders below were run against AgHof1 in the same assay as above.
Outline: as §1

Row | Binder | SPOT peptide array binding signal intensity
8 | B1 | 35

Each binder was assayed against AgHse1 in the same assay as above.
Outline: as §1

Row | Binder | SPOT peptide array binding signal intensity
9 | B1 | 936

These binders were tested against AgLsb1 in the same assay as above.
Outline: as §1

Row | Binder | SPOT peptide array binding signal intensity
10 | B1 | 17.2

These binders were tested against AgLsb4 in the same assay as above.
Outline: as §1

Row | Binder | SPOT peptide array binding signal intensity
11 | B1 | 138

What follows are binders tested against AgMyo5 in the same assay as above.
Outline: as §1

Row | Binder | SPOT peptide array binding signal intensity
12 | B1 | 6

The binders below were run against AgNbp2 in the same assay as above.
Outline: as §1

Row | Binder | SPOT peptide array binding signal intensity
13 | B1 | 424

These binders were tested against AgRvs167 in the same assay as above.
Outline: as §1

Row | Binder | SPOT peptide array binding signal intensity
14 | B1 | 14.1

What follows are binders tested against AgSho1 in the same assay as above.
Outline: as §1

Row | Binder | SPOT peptide array binding signal intensity
15 | B1 | 263

The binders below were run against AgSla1-D1-D2 in the same assay as above.
Outline: as §1

Row | Binder | SPOT peptide array binding signal intensity
16 | B1 | 258

What follows are binders tested against AgSla1-D3 in the same assay as above.
Outline: as §1

Row | Binder | SPOT peptide array binding signal intensity
17 | B1 | 15.8

These binders were tested against CaAbp1-D1 in the same assay as above.
Outline: as §1

Row | Binder | SPOT peptide array binding signal intensity
18 | B1 | 603

Each binder was assayed against CaAbp1-D2 in the same assay as above.
Outline: as §1

Row | Binder | SPOT peptide array binding signal intensity
19 | B1 | 652

The binders below were run against CaBbc1 in the same assay as above.
Outline: as §1

Row | Binder | SPOT peptide array binding signal intensity
20 | B1 | 150

The binders below were run against CaBem1-D1 in the same assay as above.
Outline: as §1

Row | Binder | SPOT peptide array binding signal intensity
21 | B1 | 81.5

These binders were tested against CaBzz1-D1 in the same assay as above.
Outline: as §1

Row | Binder | SPOT peptide array binding signal intensity
22 | B1 | 184

What follows are binders tested against CaBzz1-D2 in the same assay as above.
Outline: as §1

Row | Binder | SPOT peptide array binding signal intensity
23 | B1 | 108

Each binder was assayed against CaCyk3 in the same assay as above.
Outline: as §1

Row | Binder | SPOT peptide array binding signal intensity
24 | B1 | 45.5

The binders below were run against CaFus1 in the same assay as above.
Outline: as §1

Row | Binder | SPOT peptide array binding signal intensity
25 | B1 | 589

Each binder was assayed against CaHof1 in the same assay as above.
Outline: as §1

Row | Binder | SPOT peptide array binding signal intensity
26 | B1 | 0.75

The binders below were run against CaHse1 in the same assay as above.
Outline: as §1

Row | Binder | SPOT peptide array binding signal intensity
27 | B1 | 107

What follows are binders tested against CaLsb1 in the same assay as above.
Outline: as §1

Row | Binder | SPOT peptide array binding signal intensity
28 | B1 | 0.75

The binders below were run against CaLsb4 in the same assay as above.
Outline: as §1

Row | Binder | SPOT peptide array binding signal intensity
29 | B1 | 164

What follows are binders tested against CaMyo5 in the same assay as above.
Outline: as §1

Row | Binder | SPOT peptide array binding signal intensity
30 | B1 | 8.25
